This passage reports binding signal results from publication PMC7862700, “An all-to-all approach to the identification of sequence-specific readers for epigenetic DNA modifications on cytosine”.

Holding throughout (test): DAPPL (digital affinity profiling via proximity ligation, sequencing); 10 mM Tris-HCl pH 7.5, 50 mM NaCl, 1 mM DTT, 4% glycerol, room temperature, 30 min; GST-TFs on glutathione beads, 16-mer random dsDNA library, 0.1% formaldehyde crosslink after washing; high values mean tight binding
Test [1] addresses T1, FEV (Homo sapiens, UniProt Q99581 1-238).
T1 sequence: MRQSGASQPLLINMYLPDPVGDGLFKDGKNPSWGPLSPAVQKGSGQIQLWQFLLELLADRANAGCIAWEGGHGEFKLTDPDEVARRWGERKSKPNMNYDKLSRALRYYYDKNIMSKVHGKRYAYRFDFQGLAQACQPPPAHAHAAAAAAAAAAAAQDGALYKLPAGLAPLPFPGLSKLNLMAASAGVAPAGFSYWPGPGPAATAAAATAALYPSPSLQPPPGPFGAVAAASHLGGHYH
The conditions noted are these: protein: recombinant; tags: N-terminal GST; dsDNA, one strand shown. In short, it runs like this: (§1)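 Human transcription factors carrying a GST fusion were produced in yeast, bound to glutathione beads, tagged with DNA barcodes and pooled together with a tag-only sample. Each pool was held with 200 nmole of a random double-stranded 16-mer DNA library in Tris/NaCl/DTT/glycerol buffer for 30 min at room temperature, then washed, crosslinked in 0.1% formaldehyde, proximity-ligated with BsaI/T4 ligase (1 h, 37 °C), PCR-amplified and sequenced on an Illumina NextSeq500. Binding signal is the read frequency of each hexamer for a given factor divided by its frequency in the tag-only sample.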

For test [2], the target named is ETV5 (Homo sapiens, UniProt P41161 1-510). Conditions: protein: recombinant; tags: N-terminal GST; dsDNA, one strand shown. An outline of the steps:
as §1

Test [3] deals with HSF1 (Homo sapiens, UniProt Q00613 1-529). Conditions: protein: recombinant; tags: N-terminal GST; chain copies: 3; dsDNA, one strand shown. In short, it runs like this:
as §1

The target of test [4] is T2, SPIC (Homo sapiens, UniProt Q8N5J4 1-248).
T2 sequence: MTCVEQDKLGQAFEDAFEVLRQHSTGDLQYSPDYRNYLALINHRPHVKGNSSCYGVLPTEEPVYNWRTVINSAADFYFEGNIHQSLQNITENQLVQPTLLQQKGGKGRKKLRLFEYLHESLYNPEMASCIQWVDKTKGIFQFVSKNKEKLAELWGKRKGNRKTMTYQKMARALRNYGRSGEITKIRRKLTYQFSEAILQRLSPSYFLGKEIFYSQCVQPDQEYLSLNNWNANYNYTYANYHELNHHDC
Conditions: protein: recombinant; tags: N-terminal GST; dsDNA, one strand shown. In short, it runs like this:
as §1

Test [5] addresses ELF4 (Homo sapiens, UniProt Q99607 1-663). The conditions noted are these: protein: recombinant; tags: N-terminal GST; dsDNA, one strand shown. In short, it runs like this:
as §1

The target in test [6] is T3, ELK4 (Homo sapiens, UniProt P28324-2 1-405).
T3 sequence: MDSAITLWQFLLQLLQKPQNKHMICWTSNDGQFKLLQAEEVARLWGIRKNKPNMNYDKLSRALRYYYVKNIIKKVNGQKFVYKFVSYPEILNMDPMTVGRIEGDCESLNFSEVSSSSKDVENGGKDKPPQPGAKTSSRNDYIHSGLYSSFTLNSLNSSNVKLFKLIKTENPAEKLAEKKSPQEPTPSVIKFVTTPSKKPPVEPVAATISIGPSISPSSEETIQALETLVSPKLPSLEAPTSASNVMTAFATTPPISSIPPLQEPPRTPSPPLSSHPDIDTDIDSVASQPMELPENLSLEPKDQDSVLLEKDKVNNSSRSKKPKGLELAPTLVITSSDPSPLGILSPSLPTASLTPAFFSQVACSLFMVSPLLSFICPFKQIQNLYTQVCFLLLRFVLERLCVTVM
Conditions: protein: recombinant; tags: N-terminal GST; dsDNA, one strand shown. In short, it runs like this: as §1

The target in test [7] is T4, ETV2 (Homo sapiens, UniProt O00321 1-342).
T4 sequence: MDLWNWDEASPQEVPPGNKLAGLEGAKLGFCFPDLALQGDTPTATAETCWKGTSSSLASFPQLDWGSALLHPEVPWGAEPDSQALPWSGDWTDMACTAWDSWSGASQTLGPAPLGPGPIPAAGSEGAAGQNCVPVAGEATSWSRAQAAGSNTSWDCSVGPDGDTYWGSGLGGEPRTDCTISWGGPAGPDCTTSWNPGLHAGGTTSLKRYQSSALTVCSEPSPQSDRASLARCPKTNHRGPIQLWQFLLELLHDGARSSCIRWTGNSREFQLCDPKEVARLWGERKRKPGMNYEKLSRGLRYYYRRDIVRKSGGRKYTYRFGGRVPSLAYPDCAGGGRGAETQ
The conditions noted are these: protein: recombinant; tags: N-terminal GST; dsDNA, one strand shown. In short, it runs like this: as §1

The target of test [8] is T5, ELF3 (Homo sapiens, UniProt P78545 1-371).
T5 sequence: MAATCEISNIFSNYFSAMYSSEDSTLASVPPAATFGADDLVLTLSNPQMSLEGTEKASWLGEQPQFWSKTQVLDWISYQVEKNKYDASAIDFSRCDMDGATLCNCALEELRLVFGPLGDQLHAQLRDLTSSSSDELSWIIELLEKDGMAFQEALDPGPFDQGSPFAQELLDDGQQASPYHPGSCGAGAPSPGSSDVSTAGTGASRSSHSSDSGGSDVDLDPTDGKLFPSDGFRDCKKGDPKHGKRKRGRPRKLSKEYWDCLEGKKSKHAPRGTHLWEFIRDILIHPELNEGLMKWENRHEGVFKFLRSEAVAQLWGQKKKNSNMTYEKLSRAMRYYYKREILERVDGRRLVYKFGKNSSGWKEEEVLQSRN
Conditions: protein: recombinant; tags: N-terminal GST; dsDNA, one strand shown. An outline of the steps: as §1

Test [9] concerns the target CRX (Homo sapiens, UniProt O43186 1-299). The conditions noted are these: protein: recombinant; tags: N-terminal GST; dsDNA, one strand shown. An outline of the steps: as §1
Test [10] has as its target ETV1 (Homo sapiens, UniProt P50549 1-477). Conditions: protein: recombinant; tags: N-terminal GST; dsDNA, one strand shown. An outline of the steps:
as §1

The target in test [11] is T6, ERF (Homo sapiens, UniProt P50548 1-548).
T6 sequence: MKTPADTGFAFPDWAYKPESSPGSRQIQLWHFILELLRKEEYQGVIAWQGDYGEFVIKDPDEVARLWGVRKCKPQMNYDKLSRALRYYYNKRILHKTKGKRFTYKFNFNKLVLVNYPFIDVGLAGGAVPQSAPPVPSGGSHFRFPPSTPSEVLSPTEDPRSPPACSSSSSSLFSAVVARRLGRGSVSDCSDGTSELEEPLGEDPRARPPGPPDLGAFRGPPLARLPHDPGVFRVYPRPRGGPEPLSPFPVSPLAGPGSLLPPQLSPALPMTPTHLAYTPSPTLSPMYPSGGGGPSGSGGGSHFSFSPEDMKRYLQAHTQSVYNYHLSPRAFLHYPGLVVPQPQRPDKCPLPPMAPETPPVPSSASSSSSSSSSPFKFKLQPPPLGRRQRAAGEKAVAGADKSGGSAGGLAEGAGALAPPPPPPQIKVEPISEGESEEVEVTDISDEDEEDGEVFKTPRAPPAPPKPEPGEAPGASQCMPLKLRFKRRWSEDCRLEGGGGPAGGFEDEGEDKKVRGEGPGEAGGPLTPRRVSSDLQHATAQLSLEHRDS
Conditions: protein: recombinant; tags: N-terminal GST; dsDNA, one strand shown. An outline of the steps:
as §1

Test [12] addresses T7, ETV3L (Homo sapiens, UniProt Q6ZN32 1-361).
T7 sequence: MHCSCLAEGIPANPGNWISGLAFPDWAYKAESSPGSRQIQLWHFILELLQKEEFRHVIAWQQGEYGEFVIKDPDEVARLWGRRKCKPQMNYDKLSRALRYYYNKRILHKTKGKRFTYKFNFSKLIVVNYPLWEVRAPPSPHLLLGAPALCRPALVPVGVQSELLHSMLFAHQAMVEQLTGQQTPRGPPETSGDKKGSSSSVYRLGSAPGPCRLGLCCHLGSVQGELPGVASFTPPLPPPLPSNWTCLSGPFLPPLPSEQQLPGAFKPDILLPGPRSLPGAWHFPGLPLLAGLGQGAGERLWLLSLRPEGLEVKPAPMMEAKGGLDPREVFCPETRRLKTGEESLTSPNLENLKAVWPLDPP
Conditions: protein: recombinant; tags: N-terminal GST; dsDNA, one strand shown. An outline of the steps:
as §1

In test [13] the target is T8, ETS2 (Homo sapiens, UniProt P15036 1-469).
T8 sequence: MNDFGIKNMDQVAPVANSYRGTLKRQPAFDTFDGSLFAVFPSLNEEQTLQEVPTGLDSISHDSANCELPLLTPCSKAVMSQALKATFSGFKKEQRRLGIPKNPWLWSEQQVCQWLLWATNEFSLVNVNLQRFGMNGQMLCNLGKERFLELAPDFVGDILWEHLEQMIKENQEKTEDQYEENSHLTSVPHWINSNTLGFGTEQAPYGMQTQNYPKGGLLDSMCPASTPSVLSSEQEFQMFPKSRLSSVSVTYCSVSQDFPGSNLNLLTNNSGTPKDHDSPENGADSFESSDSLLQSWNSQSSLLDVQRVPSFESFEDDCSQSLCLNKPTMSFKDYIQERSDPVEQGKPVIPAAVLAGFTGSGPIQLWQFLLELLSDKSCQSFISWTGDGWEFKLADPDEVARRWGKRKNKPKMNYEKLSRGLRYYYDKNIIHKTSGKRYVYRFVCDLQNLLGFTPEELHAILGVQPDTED
Conditions: protein: recombinant; tags: N-terminal GST; dsDNA, one strand shown. In short, it runs like this:
as §1

The target in test [14] is T9, SPDEF (Homo sapiens, UniProt O95238 1-335).
T9 sequence: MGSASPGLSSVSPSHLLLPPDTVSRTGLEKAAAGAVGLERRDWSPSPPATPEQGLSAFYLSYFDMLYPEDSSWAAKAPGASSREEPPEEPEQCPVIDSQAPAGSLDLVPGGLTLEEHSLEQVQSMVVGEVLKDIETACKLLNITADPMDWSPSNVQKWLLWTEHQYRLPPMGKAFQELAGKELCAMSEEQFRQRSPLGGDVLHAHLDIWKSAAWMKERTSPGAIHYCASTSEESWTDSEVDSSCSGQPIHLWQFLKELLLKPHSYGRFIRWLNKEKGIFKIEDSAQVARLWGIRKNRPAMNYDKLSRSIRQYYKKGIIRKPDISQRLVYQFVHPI
Conditions: protein: recombinant; tags: N-terminal GST; dsDNA, one strand shown. In short, it runs like this:
as §1

The target of test [15] is T10, ETV7 (Homo sapiens, UniProt Q9Y603 1-341).
T10 sequence: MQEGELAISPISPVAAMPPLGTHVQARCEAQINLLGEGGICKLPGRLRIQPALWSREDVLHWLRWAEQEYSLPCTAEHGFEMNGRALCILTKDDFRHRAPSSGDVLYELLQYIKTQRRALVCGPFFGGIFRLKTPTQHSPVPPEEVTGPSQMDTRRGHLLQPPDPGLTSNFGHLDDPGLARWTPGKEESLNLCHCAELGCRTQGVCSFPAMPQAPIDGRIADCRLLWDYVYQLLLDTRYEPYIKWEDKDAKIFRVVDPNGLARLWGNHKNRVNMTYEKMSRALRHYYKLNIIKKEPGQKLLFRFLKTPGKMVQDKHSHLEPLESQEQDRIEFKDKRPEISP
Conditions: protein: recombinant; tags: N-terminal GST; dsDNA, one strand shown. In short, it runs like this:
as §1

For test [16], the target named is T11, ELF5 (Homo sapiens, UniProt Q9UKW6-2 1-255).
T11 sequence: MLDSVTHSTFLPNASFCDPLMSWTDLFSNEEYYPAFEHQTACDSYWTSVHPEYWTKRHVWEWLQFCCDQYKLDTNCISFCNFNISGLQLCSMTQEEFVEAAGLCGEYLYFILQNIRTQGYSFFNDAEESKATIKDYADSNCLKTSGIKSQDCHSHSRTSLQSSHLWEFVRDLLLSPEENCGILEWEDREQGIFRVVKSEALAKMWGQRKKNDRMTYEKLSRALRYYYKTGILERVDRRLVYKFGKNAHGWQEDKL
The conditions noted are these: protein: recombinant; tags: N-terminal GST; dsDNA, one strand shown. In short, it runs like this: as §1

Test [17] deals with T12, ETV3 (Homo sapiens, UniProt P41162-2 1-143).
T12 sequence: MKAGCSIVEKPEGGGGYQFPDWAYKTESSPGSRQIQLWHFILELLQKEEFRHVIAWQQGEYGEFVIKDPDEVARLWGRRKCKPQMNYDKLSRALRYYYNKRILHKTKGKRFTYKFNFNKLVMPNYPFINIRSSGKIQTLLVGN
Conditions: protein: recombinant; tags: N-terminal GST; dsDNA, one strand shown. An outline of the steps: as §1

In test [18] the target is ETV6 (Homo sapiens, UniProt P41212 1-452). Conditions: protein: recombinant; tags: N-terminal GST; dsDNA, one strand shown. An outline of the steps: as §1
ETV6, sequence (P41212 whole entry): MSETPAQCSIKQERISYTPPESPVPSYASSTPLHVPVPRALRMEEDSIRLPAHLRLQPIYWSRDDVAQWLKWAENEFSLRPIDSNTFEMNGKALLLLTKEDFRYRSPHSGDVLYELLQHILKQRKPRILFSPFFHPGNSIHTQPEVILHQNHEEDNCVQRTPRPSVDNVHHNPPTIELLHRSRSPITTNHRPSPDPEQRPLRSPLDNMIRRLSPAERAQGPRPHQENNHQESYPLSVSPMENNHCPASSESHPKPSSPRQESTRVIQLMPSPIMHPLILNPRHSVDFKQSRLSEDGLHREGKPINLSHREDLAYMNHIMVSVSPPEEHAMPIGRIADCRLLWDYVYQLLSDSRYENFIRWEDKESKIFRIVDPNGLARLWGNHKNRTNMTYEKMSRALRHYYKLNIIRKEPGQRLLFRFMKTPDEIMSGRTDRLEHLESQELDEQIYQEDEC

CRX, sequence (O43186 whole entry): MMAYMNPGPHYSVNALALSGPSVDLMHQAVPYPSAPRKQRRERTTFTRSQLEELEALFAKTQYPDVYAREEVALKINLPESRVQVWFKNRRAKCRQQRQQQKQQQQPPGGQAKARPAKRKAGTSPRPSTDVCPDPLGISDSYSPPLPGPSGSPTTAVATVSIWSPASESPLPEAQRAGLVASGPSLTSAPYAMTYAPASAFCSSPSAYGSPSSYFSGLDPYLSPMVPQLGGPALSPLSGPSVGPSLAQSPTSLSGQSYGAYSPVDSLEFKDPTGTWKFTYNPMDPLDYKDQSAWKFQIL
ETV5, sequence (P41161 whole entry): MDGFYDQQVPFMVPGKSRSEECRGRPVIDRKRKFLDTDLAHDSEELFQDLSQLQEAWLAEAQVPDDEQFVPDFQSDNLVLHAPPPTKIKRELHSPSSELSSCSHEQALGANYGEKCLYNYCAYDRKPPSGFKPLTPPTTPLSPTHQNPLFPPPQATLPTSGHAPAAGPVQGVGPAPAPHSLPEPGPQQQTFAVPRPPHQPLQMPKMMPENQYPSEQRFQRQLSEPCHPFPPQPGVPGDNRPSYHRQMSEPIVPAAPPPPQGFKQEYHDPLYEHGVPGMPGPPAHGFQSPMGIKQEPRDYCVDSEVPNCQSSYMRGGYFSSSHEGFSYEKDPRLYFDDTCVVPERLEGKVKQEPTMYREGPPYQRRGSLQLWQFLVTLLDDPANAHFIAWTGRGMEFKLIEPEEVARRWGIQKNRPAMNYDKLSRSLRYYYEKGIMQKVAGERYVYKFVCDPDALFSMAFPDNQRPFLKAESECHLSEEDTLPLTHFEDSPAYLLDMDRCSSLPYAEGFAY
ELF4, sequence (Q99607 whole entry): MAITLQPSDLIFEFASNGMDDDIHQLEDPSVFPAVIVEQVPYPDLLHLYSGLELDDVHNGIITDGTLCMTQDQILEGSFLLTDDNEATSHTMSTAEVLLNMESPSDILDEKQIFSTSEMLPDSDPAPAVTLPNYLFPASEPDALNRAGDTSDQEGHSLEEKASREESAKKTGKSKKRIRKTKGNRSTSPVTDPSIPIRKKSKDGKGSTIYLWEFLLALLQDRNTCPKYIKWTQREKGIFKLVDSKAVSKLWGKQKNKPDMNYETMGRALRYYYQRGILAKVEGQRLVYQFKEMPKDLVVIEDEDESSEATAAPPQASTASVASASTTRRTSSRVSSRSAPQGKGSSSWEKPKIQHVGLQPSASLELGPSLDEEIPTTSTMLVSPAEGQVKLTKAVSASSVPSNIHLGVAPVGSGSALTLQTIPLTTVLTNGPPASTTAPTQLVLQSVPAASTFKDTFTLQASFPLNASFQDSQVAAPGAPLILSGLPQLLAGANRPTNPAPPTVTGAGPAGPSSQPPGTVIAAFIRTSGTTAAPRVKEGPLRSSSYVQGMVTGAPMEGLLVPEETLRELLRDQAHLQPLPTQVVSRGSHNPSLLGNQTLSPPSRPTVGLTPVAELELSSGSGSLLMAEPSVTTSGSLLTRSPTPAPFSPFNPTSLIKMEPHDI
ETV1, sequence (P50549 whole entry): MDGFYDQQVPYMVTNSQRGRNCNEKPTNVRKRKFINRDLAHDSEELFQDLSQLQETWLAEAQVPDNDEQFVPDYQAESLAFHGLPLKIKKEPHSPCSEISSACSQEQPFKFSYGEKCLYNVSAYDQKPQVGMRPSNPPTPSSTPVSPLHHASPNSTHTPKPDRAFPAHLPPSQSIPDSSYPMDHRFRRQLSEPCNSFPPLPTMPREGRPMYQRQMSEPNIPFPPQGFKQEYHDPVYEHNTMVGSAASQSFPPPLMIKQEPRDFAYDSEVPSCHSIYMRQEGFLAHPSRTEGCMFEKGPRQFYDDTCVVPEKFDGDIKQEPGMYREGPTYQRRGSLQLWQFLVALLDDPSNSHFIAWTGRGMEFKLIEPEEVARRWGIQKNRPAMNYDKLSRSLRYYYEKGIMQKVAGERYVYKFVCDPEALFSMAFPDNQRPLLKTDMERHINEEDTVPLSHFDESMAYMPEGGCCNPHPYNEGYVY
HSF1, sequence (Q00613 whole entry): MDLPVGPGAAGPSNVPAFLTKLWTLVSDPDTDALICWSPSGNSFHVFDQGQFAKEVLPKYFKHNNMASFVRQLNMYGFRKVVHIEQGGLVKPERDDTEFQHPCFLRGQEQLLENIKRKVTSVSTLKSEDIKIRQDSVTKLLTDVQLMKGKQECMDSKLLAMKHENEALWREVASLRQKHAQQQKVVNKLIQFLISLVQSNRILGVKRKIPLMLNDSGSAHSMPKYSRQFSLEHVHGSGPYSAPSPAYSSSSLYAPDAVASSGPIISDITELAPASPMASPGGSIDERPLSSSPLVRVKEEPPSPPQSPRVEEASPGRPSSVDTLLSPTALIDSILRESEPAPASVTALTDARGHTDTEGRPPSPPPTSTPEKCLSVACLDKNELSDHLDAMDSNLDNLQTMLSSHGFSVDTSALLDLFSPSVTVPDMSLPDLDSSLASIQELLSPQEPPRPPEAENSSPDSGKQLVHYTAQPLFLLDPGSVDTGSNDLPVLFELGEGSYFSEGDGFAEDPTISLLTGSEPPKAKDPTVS

For the sequence CTATTT, the binding signal was 1.68 fold enrichment (6-mer frequency, TF over GST control) in test [1]; 1.64 fold enrichment (6-mer frequency, TF over GST control) in [2]; 1.45 fold enrichment (6-mer frequency, TF over GST control) in test [3]; 2.07 fold enrichment (6-mer frequency, TF over GST control) in test [4]; 1.69 fold enrichment (6-mer frequency, TF over GST control) in test [5]; 1.88 fold enrichment (6-mer frequency, TF over GST control) in test [6]. For the same sequence, the binding signal is 1.68 fold enrichment (6-mer frequency, TF over GST control) in test [7]; 2.07 fold enrichment (6-mer frequency, TF over GST control) in test [8]; 1.64 fold enrichment (6-mer frequency, TF over GST control) in test [9]; 1.74 fold enrichment (6-mer frequency, TF over GST control) in test [10]; 1.63 fold enrichment (6-mer frequency, TF over GST control) in test [11]; 1.82 fold enrichment (6-mer frequency, TF over GST control) in [12]. Also, the binding signal was 1.71 fold enrichment (6-mer frequency, TF over GST control) in test [13]; 1.57 fold enrichment (6-mer frequency, TF over GST control) in test [14]; 1.66 fold enrichment (6-mer frequency, TF over GST control) in [15]; 1.72 fold enrichment (6-mer frequency, TF over GST control) in test [16]; 1.63 fold enrichment (6-mer frequency, TF over GST control) in test [17]; 1.9 fold enrichment (6-mer frequency, TF over GST control) in [18].
